This note sets out measurements from publication PMC7819943, “Rice protein-binding microarrays: a tool to detect cis-acting elements near promoter regions in rice”.

Whole data set: some 35,000 sequences, median “fluorescence intensity (a.u.)” near 10,000, cut for the highest 2% near 52,000. The list comes from a sample in which the highest values are over-represented; it also holds similar and randomly drawn sequences.

This test deals with T1, OsWOX13 (Oryza sativa, UniProt Q5QMM3 1-267).
T1 sequence: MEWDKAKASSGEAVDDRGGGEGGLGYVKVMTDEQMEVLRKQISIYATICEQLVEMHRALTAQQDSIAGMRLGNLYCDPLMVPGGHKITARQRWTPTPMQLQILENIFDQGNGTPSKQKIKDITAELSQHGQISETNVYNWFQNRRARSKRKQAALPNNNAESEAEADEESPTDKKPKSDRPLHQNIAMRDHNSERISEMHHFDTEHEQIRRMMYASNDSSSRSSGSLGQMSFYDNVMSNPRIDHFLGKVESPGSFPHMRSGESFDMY
Kind of test: protein-binding microarray (RPBM); PBS, 2% BSA, 51.3 ng/ul salmon testes DNA, 50 uM zinc acetate, 200 nM TF, 25 C, 1 h; high values mean tight binding. The following applies: protein: recombinant; tags: N-terminal polyhistidine and DsRed monomer fusion (pET32a); label: CyDye5-dUTP incorporated in the synthesized complementary strand; 3' TTTTT single-stranded linker to array surface; dsDNA, one strand shown. The essentials: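 Binding signal is reported as fluorescence intensity per feature (arbitrary units) from an Axon 4000B scanner. Incubation used 200 nM of each Ni–NTA-purified, N-terminally polyhistidine- and DsRed-fused transcription factor from E. coli BL21-CodonPlus on a double-stranded custom Agilent array for 1 h at 25 °C, with 50 µM zinc acetate in the buffer, followed by washing.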
“GTTTATGTTAGTGCTAGTGATTAGTACTTAAACATTCAGACGGAGTCACCTAGTGCAG”: the binding signal is 4010 fluorescence intensity (a.u.).
Take “AATTAACGGAGGAAACTCCAATCAGATACGCAGACGGACACGGAGTCACCTAGTGCAG”: the binding signal is 8430 fluorescence intensity (a.u.).
Next, “TGCTAATGATGGATTAATTAGGCTTAATAAATTCGTCTCGCGGAGTCACCTAGTGCAG”: 54700 fluorescence intensity (a.u.).
To “AATGATGATTGATGGGTCATGGCACAAGGACGCTAAACCGCGGAGTCACCTAGTGCAG” belongs 40700 fluorescence intensity (a.u.).
Next, “TCAGACAAATTAAGTTTTAGCTTAGCTTATCACTTAACGGCGGAGTCACCTAGTGCAG”: 7680 fluorescence intensity (a.u.); “ACTAATTGACTACTCCCTGAATTTAAAGTTGATGGTCAGTCGGAGTCACCTAGTGCAG”: 61100 fluorescence intensity (a.u.).
On to “GACAGGATTATCACCTATTTGTCAACAGTTCACCAGGAGCCGGAGTCACCTAGTGCAG”, for which the binding signal was 3360 fluorescence intensity (a.u.).
To “GTTTTAAATTAATATATCTCGCGGAATATTAGAGCAAACGCGGAGTCACCTAGTGCAG” belongs 12600 fluorescence intensity (a.u.); to “CCAAATTCATCTTAATGTTTGATTATGATCAGCATCTTATCGGAGTCACCTAGTGCAG”, 4610 fluorescence intensity (a.u.).
Consider “GGCTGACGTCTAAATAAATTTTGAGTAAATTACATTAGCGCGGAGTCACCTAGTGCAG”, for which the binding signal was 15600 fluorescence intensity (a.u.).
With “TGATTCAAATGATTGAAGCTTTCCAAAACCTATGAAATTCCGGAGTCACCTAGTGCAG”, the binding signal is 17700 fluorescence intensity (a.u.).
To “ATGCCATCCAATCAAGCCACGACGATCCACAGCCATAGTGCGGAGTCACCTAGTGCAG” belongs 11500 fluorescence intensity (a.u.).
Next, “ATGATAACTGATTGCAATAAGGTTAGGATGTTGTCACACCCGGAGTCACCTAGTGCAG”: 52900 fluorescence intensity (a.u.).
To “GCTCTAATAATTGAATAATTTGATTTGTTTTATTTAAATCCGGAGTCACCTAGTGCAG” belongs 30100 fluorescence intensity (a.u.).
For the sequence “ACGTTATTAATTACTTAGTACTACTATGAGTTAACTATGGCGGAGTCACCTAGTGCAG”, the binding signal is 18500 fluorescence intensity (a.u.).
Next, “ATTGTATCTAATTATTGGCAACATGGAAATTAATCTCTTGCGGAGTCACCTAGTGCAG”: 9160 fluorescence intensity (a.u.); “AAATCAATAATTAAATATAGTTTCATAATATATTTATCTTCGGAGTCACCTAGTGCAG”: 22700 fluorescence intensity (a.u.).
Next, “GACAAGATCAGTCCTAATTATATATATGTTTTACCTTCTACGGAGTCACCTAGTGCAG”: 4490 fluorescence intensity (a.u.); “TACAAATAGACTTGAATAAATGTTTATCTATTTTGTGTTGCGGAGTCACCTAGTGCAG”: 16800 fluorescence intensity (a.u.); “CCTCTTGATTGATTGCTCGGTCGACTGATTGCTTCTTACACGGAGTCACCTAGTGCAG”: 65000 fluorescence intensity (a.u.).
Next, “ATAAAGTGATTTAATTTTAGTTAAAGTTAAACTACTTTAACGGAGTCACCTAGTGCAG”: 21100 fluorescence intensity (a.u.); “CAAAACTGTCATTTTGTATGATTTCTCTCTCATCAATTGGCGGAGTCACCTAGTGCAG”: 17500 fluorescence intensity (a.u.).
In the case of “TGTTAATTATGCCCTCGGTCCAATTGTGATATTCTGTTGACGGAGTCACCTAGTGCAG”, the binding signal is 38300 fluorescence intensity (a.u.).
For “ATGGACTAATTATGCTCAAAAGATTCGTCTCACGATTTACCGGAGTCACCTAGTGCAG”, the binding signal was 16800 fluorescence intensity (a.u.).
Next, “TTTGGATTGGGTTTGGTGGTTGGGTGGGAGGGAGGGAGCTCGGAGTCACCTAGTGCAG”: 18700 fluorescence intensity (a.u.).
Next, “GCCAAATTAGATGGAAAGTTGGTTATATAGGTGTTTATATCGGAGTCACCTAGTGCAG”: 29100 fluorescence intensity (a.u.).
As for “GCTCGATTGCCTTTTCATCATTCACATTGTTCTTCTTCTTCGGAGTCACCTAGTGCAG”, the binding signal was 11600 fluorescence intensity (a.u.).
Next, “CAAATTTAAATTTGAATTATATCCGATTTAAATTTGAATTCGGAGTCACCTAGTGCAG”: 21800 fluorescence intensity (a.u.); “GTACTTGATAGTTCAGTGATAAGGGGTGTGATTTCAACCCCGGAGTCACCTAGTGCAG”: 4490 fluorescence intensity (a.u.).
To “CGAGATTGATTAGGACTCGGAATCGATCGGAGTCGGAGTACGGAGTCACCTAGTGCAG” belongs 54800 fluorescence intensity (a.u.); to “GGAGTTGATTGATGGACCTAGAATTGGTTGAGATCCTCAGCGGAGTCACCTAGTGCAG”, 63700 fluorescence intensity (a.u.); to “CTAGATTTATAATTAAATAAATTATTATAATATATAACTCCGGAGTCACCTAGTGCAG”, 42700 fluorescence intensity (a.u.).
“ATAATTGAGTAGATAATCCTTGCAATAATCCGCTCAATAACGGAGTCACCTAGTGCAG”: the binding signal is 8180 fluorescence intensity (a.u.).
To “ATTTTGATTAAATGGTGATCAGCCAAAGCATTTGCCATCCCGGAGTCACCTAGTGCAG” belongs 39300 fluorescence intensity (a.u.).
Next, “TTAAATTTAAATTTGAGATTGATTTTGAGATATTTTCAACCGGAGTCACCTAGTGCAG”: 38200 fluorescence intensity (a.u.).
In the case of “TGGATGATTGGTGAGATAGGTGTTCCTTATAATTATAGGGCGGAGTCACCTAGTGCAG”, the binding signal is 54800 fluorescence intensity (a.u.).
For the sequence “ATTAAATTTGGGCTAACTGGCCTCCACACATCCCATATAACGGAGTCACCTAGTGCAG”, the binding signal is 11000 fluorescence intensity (a.u.).
To “ATAAATGGGCTATTAGATTGACTATAAATGATTTGGAGCCCGGAGTCACCTAGTGCAG” belongs 57100 fluorescence intensity (a.u.).
On to “TTAATTAATTTCTCTAATGATTCTCAATCTTGTGTTCTTCCGGAGTCACCTAGTGCAG”, for which the binding signal is 28300 fluorescence intensity (a.u.).
To “ATCGTATCATTGATTTTCACTTAATATGGTGGACCCATCACGGAGTCACCTAGTGCAG” belongs 12700 fluorescence intensity (a.u.); to “GTTGATTTGTGTTTTGACTTTTGAAAAGACTACTGTTACTCGGAGTCACCTAGTGCAG”, 27500 fluorescence intensity (a.u.); to “ATTAAATTTTAAAATTTAATTTTAAATTGATTTTGATATTCGGAGTCACCTAGTGCAG”, 42600 fluorescence intensity (a.u.).
To “GGTCGCCGGATCGCGGGAGGGAGGGAGGGAGGGAGGGAGGCGGAGTCACCTAGTGCAG” belongs 7230 fluorescence intensity (a.u.).
Consider “ATTAATTAAGTTACTGTGTTACTCCTAGCTACTCCTCCGTCGGAGTCACCTAGTGCAG”, for which the binding signal is 22600 fluorescence intensity (a.u.).
To “TTTGACCTTTGTTCTGATTGCTACAACGAGGGAAAGTTTACGGAGTCACCTAGTGCAG” belongs 4690 fluorescence intensity (a.u.); to “AACTTATATAAGTTAAATTTAAACTTATATGTTTGTGGGGCGGAGTCACCTAGTGCAG”, 4170 fluorescence intensity (a.u.).
To “AATGCAGGAACAGCATAAGCTTTGCGTATATTTGTATTAACGGAGTCACCTAGTGCAG” belongs 65500 fluorescence intensity (a.u.).
